Source: PubChem BioAssay (NCATS)
Results filed as inconclusive are left out. Values without a mark were called inactive. The source made the active and inactive calls. Calls follow the shape of the dose curve; as a rule, active = well fitted inhibition curve with a large enough effect; inconclusive = small, poorly fitted or top-dose-only effect; inactive = no such curve, though single readings can be large or run the other way.

Test system: Zika virus NS2B-NS3 protease (unlinked complex)
Assay: Primary screen GU Rhodamine qHTS for Zika virus inhibitors: Unlinked NS2B-NS3 protease assay (AID 1347159); also: nearly all actives have a fitted effect of over 60% in size
Settings: Recombinant ZIKV NS2B-NS3 protease, Rhodamine110 substrate fluorescence; series mostly up to 107 µM; activity change, negative = inhibition: at the top concentration
Excerpt: Avindra Nath, Ph.D., National Institute of Neurological Disorders and Stroke (NINDS), Bethesda, MD
Radhakrishnan Padmanabhan, Ph.D., Georgetown University (GU), Washington D.C.
Zika Virus causes congenital defects, including microcephaly and is associated with Guillain-Barre syndrome, eningoencephalitis and myelitis in infected adult. […] Using a target-based approach, we hope to establish a screening paradigm to uncover novel, cell-active NS2B-NS3 protease (Zika Virus) specific inhibitors from NCATS' collection of small molecules using qHTS.
Four assay panel was created to identify potential Zika Virus inhibitors. Namely, (1) GU unlinked NS2B-NS3 AMC tagged protease qHTS, (2) GU unlinked NS2B-NS3 Rhodamine tagged protease qHTS, (3) NINDS linked NS2B-NS3 AMC tagged protease qHTS, (4) NINDS linked NS2B-NS3 Rhodamine tagged protease qHTS. Active compounds were re-acquired and re-screened to confirm inhibition. Inhibitors were further screened against various confirmatory and counterscreens in dose response format.
Early Translation Branch (ETB)
National Center for Advancing Translational Sciences (NCATS), Rockville, MD
National Institute of Health (NIH), Bethesda, Maryland
Padmanabhan lab provided the NS2B hydrophilic domain and NS3 protease domain in a noncovalent complex used for the unlinked assay. Control compound aprotinin is obtained from Thermo Scientific (#78432; Waltham, Massachusetts). Rhodamine110 substrate ([N-Cbz]-Nle-Lys-Arg-Arg-Rhod110-Arg-Arg-Lys-Nle-[N-Cbz]) was purchased from either Genscript or Bachem.
1536-well Protease (Rhodamine110 Substrate) Assay:
Briefly, 3 microL of enzyme (25 nM final concentration), in assay buffer (10 mM Tris-HCl pH 8.0 with 0.01% Tween 20) were dispensed into a 1,536-well solid-bottom black plate (Greiner Bio One, Monroe, NC). Twenty-three nL of compounds (final concentration range 7.28 nM to 114 microM) or control Aprotinin (final concentration range 3.47 nM to 114 microM) were transferred via Wako Pin-tool (Wako Automation, Richmond, VA). Samples were incubated (room temperature, protected from light) for 15 minutes followed by a 1 microL Rhodamine110 substrate addition (1.5 microM final concentration). Plates were then immediately read on a ViewLux High-throughput CCD imager (PerkinElmer, Waltham, MA) equipped with FITC fluorescence optics (480(20) nm excitation, 540(25) nm emission), then incubated (room temperature, protected from light) for 15 minutes (~15% conversion). The change in fluorescence intensity over the 15-minute reaction period was normalized against no-inhibitor and no-enzyme controls and the resulting percent inhibition data were fitted to a 4-parameter Hill equation. Aprotinin was used as intraplate control.
% is scaled to controls: 0 for no effect and ±100 for the full control effect; potency is read from the fitted curve at half-maximal effect.

SMILES | activity change, negative = inhibition | Potency
CCCCN1CCCC[C@H]1C(=O)Nc1c(C)cccc1C | -0.193% | 
CCCCOc1cc(C(=O)OCCN(CC)CC)ccc1N | -4.66% | 
CCN(CC)C(=O)Nc1ccc(OCC(O)CNC(C)(C)C)c(C(C)=O)c1 (stereo not given) | 11.7% | 
OCC(O)CN1CCN(c2ccccc2)CC1 (stereo not given) | 3.88% | 
O=C1Nc2ccc(Cl)cc2[C@@](C#CC2CC2)(C(F)(F)F)O1 |  | 44.7 µM (active)
CC(C)(C(=O)O)c1ccc(C(O)CCCN2CCC(C(O)(c3ccccc3)c3ccccc3)CC2)cc1 (stereo not given) | -0.357% | 
Cc1cc(N)c2ccccc2[n+]1CCCCCCCCCC[n+]1c(C)cc(N)c2ccccc21 | -15.4% | 
O=C(CCCN1CCN(c2ccccn2)CC1)c1ccc(F)cc1 | 2.94% | 
CC(C)(C)C(=O)C(Oc1ccc(Cl)cc1)n1ccnc1 (stereo not given) | 26.4% | 
Cc1cc(C(C#N)c2ccc(Cl)cc2)c(Cl)cc1NC(=O)c1cc(I)cc(I)c1O (stereo not given) |  | 1.78 µM (active)
CC/C=C(\C(=O)N[C@@H]1C(=O)N2C(C(=O)OCOC(=O)C(C)(C)C)=C(COC(N)=O)CS[C@H]12)c1csc(N)n1 | 0% | 
CCOC(CN1CCN(CC(C)C(=O)c2ccccc2)CC1)c1ccccc1 (stereo not given) | 47.6% | 
CCOc1nc2cccc(C(=O)O)c2n1Cc1ccc(-c2ccccc2-c2nn[nH]n2)cc1 | -10.9% | 
COc1ccc2c(c1)C(=O)N(CCc1ccc(S(=O)(=O)NC(=O)NC3CCCCC3)cc1)C(=O)C2(C)C | 0% | 
Cc1cccc(Nc2cc(Cl)nc(SCC(=O)O)n2)c1C | -10.1% | 
CN1CCOC(c2ccccc2)c2ccccc2C1 (stereo not given) | 12.2% | 
COc1ccc2[nH]c(S(=O)Cc3ncc(C)c(OC)c3C)nc2n1 (stereo not given) | 9.83% | 
CC(C)(O)c1ccccc1CC[C@@H](SCC1(CC(=O)O)CC1)c1cccc(/C=C/c2ccc3ccc(Cl)cc3n2)c1 |  | 3.16 µM (active)

SMILES | activity change, negative = inhibition | Potency
CCN(CC)CCCC(C)Nc1c2ccc(Cl)cc2nc2ccc(OC)cc12 (stereo not given) | -17.6% [at 57.1 µM] | 
COc1ccc2cc1Oc1ccc(cc1)C[C@H]1c3c(cc4c(c3Oc3cc5c(cc3OC)CCN(C)[C@@H]5C2)OCO4)CCN1C | 80.3% | 
O=c1[nH]cnc2c1ncn2[C@@H]1O[C@H](CO)[C@@H](O)[C@H]1O | -2% | 
CCCCc1ncc(/C=C(\Cc2cccs2)C(=O)O)n1Cc1ccc(C(=O)O)cc1 | 1.86% | 
c1ccc(CN(CC2=NCCN2)c2ccccc2)cc1 | 11.8% | 
CS(=O)(=O)c1ccc([C@@H](O)[C@@H](CF)NC(=O)C(Cl)Cl)cc1 | 0.505% | 
CNC(=O)Oc1ccc2c(c1)[C@]1(C)CCN(C)[C@@H]1N2C | 14.8% | 
Nc1nc2c(ncn2CCC(CO)CO)c(=O)[nH]1 | 27.8% | 
C[C@@H]1CN(c2c(F)c(F)c3c(=O)c(C(=O)O)cn(C4CC4)c3c2F)C[C@H](C)N1 | -12.9% [at 19.1 µM] | 
Cn1c(=O)c2c(ncn2CC2OCCO2)n(C)c1=O | -4.63% | 
CC(C(O)c1ccc(O)cc1)N1CCC(Cc2ccccc2)CC1 (stereo not given) | -22.6% [at 57.1 µM] | 
CN1CCC[C@@H]1Cc1c[nH]c2ccc(CCS(=O)(=O)c3ccccc3)cc12 | 9.26% | 
CCOc1ccc2ccccc2c1C(=O)N[C@@H]1C(=O)N2[C@@H]1SC(C)(C)[C@@H]2C(=O)O | -19.6% | 
C[C@@H]1C[C@H]2[C@@H]3C[C@H](F)C4=CC(=O)C=C[C@]4(C)[C@@]3(F)[C@@H](O)C[C@]2(C)[C@@]1(O)C(=O)CO | 23% | 
CCN(CC)CCNC(=O)c1cc(Cl)c(N)cc1OC | 6.47% | 
Cc1ccc2nc(N)[nH]c(=O)c2c1Sc1ccncc1 | -13.4% | 
C[C@]12CC[C@@H]3c4ccc(O)cc4CC[C@H]3[C@@H]1CC[C@@H]2OC(=O)CCC1CCCC1 |  | 20 µM (active)
